Experimental data as given in PubChem BioAssay AID1159580 (chemical genetic matrix, 2015).
The whole screen tested about 5,500 compounds, of which about 2,000 (36%) were called active. Not shown: some 18% with an inconclusive outcome. Rule as the data show it: active = normalized growth mostly below about 0.91 (no sharp cut-off); inconclusive = no clear call, values can overlap the other calls; inactive = mostly above about 0.92. This is one part of the list.

Experiment: chemical genetic growth profiling, strain panel (AID 1159580);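 also: tested at 20 µM; growth read once vehicle control cultures reached saturation at 30 °C; 1 = growth at the plate median or of vehicle wells; lower values mean less growth of the strain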
Conditions: growth OD

Measured: normalized growth

CCOC(=O)[C@H](CCc1ccccc1)N[C@H]1CCc2ccccc2N(CC(=O)O)C1=O
inactive: S. cerevisiae deletion strains, locus YJR075W, strain HOC1, stronger effect = lower value 0.994 | S. cerevisiae deletion strains, locus YKL009W, strain mrt4, stronger effect = lower value 1 | S. cerevisiae deletion strains, locus YKL068W, stronger effect = lower value 0.973 | S. cerevisiae deletion strains, locus YKL085W, strain MDH1 (second series), stronger effect = lower value 0.967 | S. cerevisiae deletion strains, locus YKL085W, strain MDH1, stronger effect = lower value 0.967 | S. cerevisiae deletion strains, locus YKL160W, strain elf1, stronger effect = lower value 0.993 | S. cerevisiae deletion strains, locus YKL190W, strain CNB1, stronger effect = lower value 0.989 | S. cerevisiae deletion strains, locus YKR001C, strain vps1, stronger effect = lower value 0.983 | S. cerevisiae deletion strains, locus YKR026C, strain gcn3, stronger effect = lower value 0.979 | S. cerevisiae deletion strains, locus YKR091W, strain srl3, stronger effect = lower value 0.989 | S. cerevisiae deletion strains, locus YLL001W, strain dnm1, stronger effect = lower value 0.983 | S. cerevisiae deletion strains, locus YLL026W, stronger effect = lower value 0.989 | S. cerevisiae deletion strains, locus YLL041C, strain sdh2, stronger effect = lower value 0.986 | S. cerevisiae deletion strains, locus YLR027C, strain aat2, stronger effect = lower value 0.982 | S. cerevisiae deletion strains, locus YLR039C, strain RIC1, stronger effect = lower value 1.02 | S. cerevisiae deletion strains, locus YLR058C, strain SHM2, stronger effect = lower value 0.999 | S. cerevisiae deletion strains, locus YLR102C, strain apc9, stronger effect = lower value 0.972 | S. cerevisiae deletion strains, locus YLR113W, strain HOG1, stronger effect = lower value 1.01 | S. cerevisiae deletion strains, locus YLR221C, strain rsa3, stronger effect = lower value 0.983 | S. cerevisiae deletion strains, locus YLR258W, strain gsy2, stronger effect = lower value 0.983 | S. cerevisiae deletion strains, locus YLR262C, strain YPT6 (second series), stronger effect = lower value 0.97 | S. cerevisiae deletion strains, locus YLR262C, strain YPT6, stronger effect = lower value 0.955 | S. cerevisiae deletion strains, locus YLR268W, strain sec22, stronger effect = lower value 0.98 | S. cerevisiae deletion strains, locus YLR320W, strain mms22, stronger effect = lower value 0.966 | S. cerevisiae deletion strains, locus YLR330W, strain CHS5, stronger effect = lower value 0.986 | S. cerevisiae deletion strains, locus YLR342W, strain FKS1 (second series), stronger effect = lower value 1.05 | S. cerevisiae deletion strains, locus YLR342W, strain FKS1, stronger effect = lower value 0.956 | S. cerevisiae deletion strains, locus YLR357W, strain rsc2, stronger effect = lower value 0.912 | S. cerevisiae deletion strains, locus YLR370C, strain arc18, stronger effect = lower value 0.988 | S. cerevisiae deletion strains, locus YLR371W, strain rom2, stronger effect = lower value 0.969 | S. cerevisiae deletion strains, locus YLR384C, strain iki3, stronger effect = lower value 0.986 | S. cerevisiae deletion strains, locus YLR418C, strain cdc73, stronger effect = lower value 0.953 | S. cerevisiae deletion strains, locus YML016C, strain PPZ1, stronger effect = lower value 0.98 | S. cerevisiae deletion strains, locus YML032C, strain rad52, stronger effect = lower value 0.984 | S. cerevisiae deletion strains, locus YML120C, strain ndi1, stronger effect = lower value 0.975 | S. cerevisiae deletion strains, locus YML124C, strain tub3, stronger effect = lower value 0.971 | S. cerevisiae deletion strains, locus YMR058W, strain fet3, stronger effect = lower value 0.988 | S. cerevisiae deletion strains, locus YMR078C, strain ctf18, stronger effect = lower value 0.978 | S. cerevisiae deletion strains, locus YMR125W, strain sto1, stronger effect = lower value 0.996 | S. cerevisiae deletion strains, locus YMR129W, stronger effect = lower value 0.991 | S. cerevisiae deletion strains, locus YMR205C, strain PFK2, stronger effect = lower value 0.974 | S. cerevisiae deletion strains, locus YMR223W, strain ubp8, stronger effect = lower value 0.993 | S. cerevisiae deletion strains, locus YMR231W, strain pep5, stronger effect = lower value 0.986 | S. cerevisiae deletion strains, locus YMR263W, strain SAP30, stronger effect = lower value 0.993 | S. cerevisiae deletion strains, locus YMR307W, strain GAS1, stronger effect = lower value 0.939 | S. cerevisiae deletion strains, locus YNL067W, strain RPL9B, stronger effect = lower value 0.996 | S. cerevisiae deletion strains, locus YNL071W, strain lat1, stronger effect = lower value 0.989 | S. cerevisiae deletion strains, locus YNL128W, strain TEP1, stronger effect = lower value 0.984 | S. cerevisiae deletion strains, locus YNL153C, strain GIM3, stronger effect = lower value 0.988 | S. cerevisiae deletion strains, locus YNL183C, strain NPR1, stronger effect = lower value 0.959 | S. cerevisiae deletion strains, locus YNL209W, strain ssb2, stronger effect = lower value 0.98 | S. cerevisiae deletion strains, locus YNL233W, strain BNI4, stronger effect = lower value 0.99 | S. cerevisiae deletion strains, locus YNL248C, strain rpa49, stronger effect = lower value 0.98 | S. cerevisiae deletion strains, locus YNL250W, strain rad50, stronger effect = lower value 0.963 | S. cerevisiae deletion strains, locus YNL271C, strain bni1, stronger effect = lower value 0.959 | S. cerevisiae deletion strains, locus YNL298W, strain CLA4, stronger effect = lower value 0.968 | S. cerevisiae deletion strains, locus YNL307C, strain MCK1, stronger effect = lower value 0.986 | S. cerevisiae deletion strains, locus YNL322C, strain KRE1 (second series), stronger effect = lower value 0.967 | S. cerevisiae deletion strains, locus YNL322C, strain KRE1, stronger effect = lower value 0.98 | S. cerevisiae deletion strains, locus YNR049C, strain mso1, stronger effect = lower value 0.994 | S. cerevisiae deletion strains, locus YNR052C, strain pop2, stronger effect = lower value 0.977 | S. cerevisiae deletion strains, locus YOL006C, strain TOP1, stronger effect = lower value 1.08 | S. cerevisiae deletion strains, locus YOL012C, strain htz1 1.02 | S. cerevisiae deletion strains, locus YOL147C, strain pex11, stronger effect = lower value 0.975 | S. cerevisiae deletion strains, locus YOR001W, strain rrp6, stronger effect = lower value 0.989 | S. cerevisiae deletion strains, locus YOR061W, strain CKA2, stronger effect = lower value 0.983 | S. cerevisiae deletion strains, locus YOR069W, strain VPS5, stronger effect = lower value 0.99 | S. cerevisiae deletion strains, locus YOR070C, strain gyp1, stronger effect = lower value 0.982 | S. cerevisiae deletion strains, locus YOR080W, strain dia2, stronger effect = lower value 0.973 | S. cerevisiae deletion strains, locus YOR083W, strain WHI5, stronger effect = lower value 0.982 | S. cerevisiae deletion strains, locus YOR106W, strain vam3, stronger effect = lower value 0.984 | S. cerevisiae deletion strains, locus YOR136W, strain idh2, stronger effect = lower value 0.974 | S. cerevisiae deletion strains, locus YOR144C, strain elg1, stronger effect = lower value 0.965 | S. cerevisiae deletion strains, locus YOR184W, strain ser1, stronger effect = lower value 0.981 | S. cerevisiae deletion strains, locus YOR231W, strain MKK1, stronger effect = lower value 0.976 | S. cerevisiae deletion strains, locus YOR265W, strain rbl2, stronger effect = lower value 0.987 | S. cerevisiae deletion strains, locus YOR270C, strain vph1, stronger effect = lower value 1.04 | S. cerevisiae deletion strains, locus YOR290C, strain snf2, stronger effect = lower value 0.993 | S. cerevisiae deletion strains, locus YOR316C, strain cot1, stronger effect = lower value 0.959 | S. cerevisiae deletion strains, locus YPL051W, strain arl3, stronger effect = lower value 0.978 | S. cerevisiae deletion strains, locus YPL055C, strain LGE1, stronger effect = lower value 1.02 | S. cerevisiae deletion strains, locus YPL078C, strain atp4, stronger effect = lower value 0.984 | S. cerevisiae deletion strains, locus YPL106C, strain sse1, stronger effect = lower value 0.963 | S. cerevisiae deletion strains, locus YPL240C, strain hsp82, stronger effect = lower value 0.979 | S. cerevisiae deletion strains, locus YPL241C, strain CIN2, stronger effect = lower value 0.983 | S. cerevisiae deletion strains, locus YPL256C, strain CLN2, stronger effect = lower value 0.965 | S. cerevisiae deletion strains, locus YPR119W, strain clb2, stronger effect = lower value 0.971 | S. cerevisiae deletion strains, locus YPR141C, strain kar3, stronger effect = lower value 0.948 | S. cerevisiae deletion strains, locus YPR163C, strain tif3, stronger effect = lower value 0.968 | S. cerevisiae deletion strains, locus YPR167C, strain met16, stronger effect = lower value 0.978 | S. cerevisiae deletion strains, strain wtn01, stronger effect = lower value 0.973 | S. cerevisiae strains, strain wild type, stronger effect = lower value 0.98
